# PTAP TSG101 blk: qHTS Assay for Iinhibitors of HIV-1 Budding by Blocking the Interaction of PTAP/TSG101. Fluorescence polarization, FITC-PTAP peptide / Tsg101 binding. Potency, µM (top dose mostly 115 µM), for the others: at the top dose activity change, negative = inhibition, actives largely listed as inhibitors. 340,000 tested, under 10 active. AID 493005, 2010; active = well fitted inhibition curve with a large enough effect in the main read-out, with a control signal flat, not every such curve was filed as active; inconclusive = small, poorly fitted or top-dose-only effect, or effect the other way, or a change in a side signal; inactive = no such curve, though single readings can be large or run the other way; also: potency is read from the fitted curve at half-maximal effect; % of control where 0% means no effect
# Target sequence (Q99816 whole entry, looked up): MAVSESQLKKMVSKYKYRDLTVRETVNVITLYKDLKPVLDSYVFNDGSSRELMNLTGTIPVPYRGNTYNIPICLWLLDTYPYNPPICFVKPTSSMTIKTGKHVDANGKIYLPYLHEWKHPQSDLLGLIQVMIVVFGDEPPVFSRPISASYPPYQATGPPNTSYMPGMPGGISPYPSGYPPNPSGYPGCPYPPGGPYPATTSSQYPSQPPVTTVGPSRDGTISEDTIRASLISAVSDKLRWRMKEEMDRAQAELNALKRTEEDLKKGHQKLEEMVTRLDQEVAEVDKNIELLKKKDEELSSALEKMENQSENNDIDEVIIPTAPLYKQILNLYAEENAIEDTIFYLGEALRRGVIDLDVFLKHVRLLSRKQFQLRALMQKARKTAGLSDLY
#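 FP read-out: FITC-PTAP peptide, 50 nM final, binding Tsg101 binding domain, 10 uM final; 20 min, r.t.; 10 mM HEPES pH 7.5, 0.15 M NaCl, 0.01% Tween 20, 3 mM EDTA, 0.1 mM TCEP.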
# PLK1 PBD inh: qHTS for Inhibitors of PLK1-PDB (polo-like kinase 1 - polo-box domain): Primary Screen | Plk1 PBD binding of FITC phosphopeptide, fluorescence polarization | Potency, µM, for the others: max response, negative = inhibition, most hits filed as inhibitors | 2.8% of 360,000 active | Serine/threonine-protein kinase PLK1 (Homo sapiens), P53350 | AID 720504, 2013; also: potency is read from the fitted curve at half-maximal effect; series mostly up to about 57 µM; % is scaled to controls: 0 for no effect and ±100 for the full control effect; nearly all actives have a fitted effect of over 65% in size
# TSHR antagonist: Antagonists of the Thyroid Stimulating Hormone Receptor: HTS campaign; TSHR-expressing cells, TSH-stimulated cAMP HTRF, 2 h; hits give low values; activity change, negative = inhibition, % at 11.5 µM; AID 504810, 2011; 0.2% of 330,000 active;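 active = activity change below a set negative limit, meaning inhibition stronger than a set level, cut at about -70% in these data; inconclusive = activity change between two set negative limits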; also: % is scaled to controls: 0 for no effect and ±100 for the full control effect
#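 Competitive HTRF cAMP read-out (cryptate anti-cAMP antibody, cAMP-d2; 30 min, room temperature) in freshly harvested TSHR cells. Compounds added before TSH at EC80 (4nM final), followed by 2 hours' incubation at 37 deg C.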
# uPA surface inh: qHTS for Inhibitors of Cell Surface uPA Generation | cell surface uPA generation assay, qHTS | Potency, µM (series often up to 38.3 µM), without a hit: at the highest dose activity change, negative = inhibition, most hits filed as inhibitors | 0.31% of 330,000 active; active = well fitted inhibition curve with a large enough effect; inconclusive = small, poorly fitted or top-dose-only effect; inactive = no such curve, though single readings can be large or run the other way; tested in mouse RAW 264.7 cells; also: potency is read from the fitted curve at half-maximal effect; % is scaled to controls: 0 for no effect and ±100 for the full control effect; nearly all actives have a fitted effect of over 55% in size
# VDR inhibitor: Inhibitors of the vitamin D receptor (VDR): qHTS | VDR-SRC2-3 peptide fluorescence polarization, 2 h | Vitamin D3 receptor (Homo sapiens), P11473 | 0.93% of 400,000 active | Potency, µM, for inactives: max response, negative = inhibition, usual class: inhibitors; also: potency is read from the fitted curve at half-maximal effect; % is scaled to controls: 0 for no effect and ±100 for the full control effect
#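 The screen uses fluorescence polarization to detect compounds that interfere with recruitment of the SRC2-3 coactivator peptide to VDR; plates are read after 2 h at room temperature.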
# VDR inh confirm: qHTS for Inhibitors of the vitamin D receptor (VDR): Hit Validation in Primary Screen. 89% of 840 active. AID 602199, 2012. shares compounds with VDR inhibitor. VDR-coactivator inhibition assay, qHTS confirmation. Potency, µM, actives largely listed as inhibitors; also: potency is read from the fitted curve at half-maximal effect
# VDR FP: qHTS for Inhibitors of the vitamin D receptor (VDR): Hit Validation using a Fluorescein Assay; VDR-coactivator binding, fluorescein fluorescence polarization; Potency, µM (highest dose often 57.1 µM), for the others: at the highest dose activity change, negative = inhibition, actives largely listed as inhibitors; 48% of 840 active; shares compounds with VDR inhibitor; also: potency is read from the fitted curve at half-maximal effect
# VDR bla: qHTS for Inhibitors of the vitamin D receptor (VDR): Hit Validation using a Beta-Lactamase Assay; shares compounds with VDR inhibitor; VDR beta-lactamase reporter cells, FRET ratio; cells co-treated with VDR agonist LG190178; Potency, µM (titrated, usually from 46.1 µM), for inactives: at the highest dose activity change, negative = inhibition, most hits filed as inhibitors; 23% of 840 active; also: potency is read from the fitted curve at half-maximal effect; % is scaled to controls: 0 for no effect and ±100 for the full control effect
# VDR viability: qHTS for Inhibitors of the vitamin D receptor (VDR): Hit Validation using a Cytotoxicity Assay; shares compounds with VDR inhibitor; 18% of 840 active; Potency, µM (top dose mostly 48.3 µM), inactives show at the highest dose activity change, negative = cytotoxicity, most hits filed as cytotoxic; cytotoxicity counter-screen, cell viability, qHTS;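 also: potency is read from the fitted curve at half-maximal effect; plate controls were DMSO for no effect and high-concentration cycloheximide for full effect; nearly all actives have a fitted effect of over 75% in size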
# An asterisk follows results filed as active; ? = inconclusive; . = no result shown. Sampled rows, rich in hits. Any-hit rate of the full collection: about 3.1%. Unless noted, calls follow the shape of the dose curve; as a rule, active = well fitted curve in the direction sought with a large enough effect; inconclusive = small, poorly fitted or top-dose-only effect, or another doubt; inactive = no such curve, though single readings can be large; an effect the other way counts as inactive or inconclusive.
SMILES,PTAP TSG101 blk,PLK1 PBD inh,TSHR antagonist,uPA surface inh,VDR inhibitor,others
O=C1c2ccccc2-c2cccc3cccc1c23,-18.6%,-29.7%,.,8.91µM*,-0.4%,
CN1CCc2c(C#N)c(Cl)nc(Cl)c2C1,-11.3%,-11.8%,-2.3,11.2µM*,-6.3%,
C[C@@H](COc1ccccc1)N(CCCl)Cc1ccccc1,.,.,.,.,25.1µM*,
CCN1C(=O)/C(=C\C(=O)c2cccs2)c2cc(Br)ccc21,-7.1%,5.32µM*,-4.7,8.8%,35.5µM*,VDR inh confirm=6.7*;VDR FP=?;VDR bla=?;VDR viability=?
COC(=O)c1cc(Oc2ccc(Cl)cc2Cl)ccc1[N+](=O)[O-],.,.,.,.,0.0%,
CCOC(=O)COc1ccc(/C=C2\C(=O)NC(=S)N(c3ccc(OC)cc3)C2=O)cc1OC,0.0%,15µM*,5.2,11.4%,44.7µM*,VDR inh confirm=23.8*;VDR FP=14.1µM*;VDR bla=21.5%;VDR viability=14.7%
Cc1c(C)n(O)c2ccc3nonc3c12,-5.4%,18.9µM*,10.2,0.9%,-23.5%,
CCOc1ccc(N2C(=O)NC(=O)/C(=C\c3ccccc3[N+](=O)[O-])C2=O)cc1,-0.6%,9.47µM*,6.0,4.0%,31.6µM*,VDR inh confirm=9.47*;VDR FP=?;VDR bla=8.7%;VDR viability=-11.0%
C[C@@H]1OC(=O)[C@H]2C[C@H]3CCCC[C@@H]3[C@@H](/C=C/[C@H]3CCC[C@H](C)N3C)[C@@H]12,.,.,.,.,-9.8%,
COc1cccc(N2C(=O)NC(=O)/C(=C/c3ccc4c5c(cccc35)CC4)C2=O)c1,.,.,18.3,.,.,
Cc1nn(-c2nccs2)c2c1C(=O)CC(C)(C)C2Br (centres undefined),0.1%,-28.7%,.,?,-23.5%,
COC1C(O)C(C)O[C@@H](OC2CC[C@@]3(C)C4CC[C@]5(C)C(C6=CC(=O)OC6)CC[C@@]5(O)C4CC[C@@H]3C2)C1O (some centres undefined),.,.,.,.,11.9%,
CC(C)C[C@H](NC(=O)[C@H](Cc1ccccc1)NC(=O)CNC(=O)[C@@H](COC(C)(C)C)NC(=O)[C@@H](N)Cc1ccc(O)cc1)C(=O)N[C@H](C(=O)O)[C@@H](C)OC(C)(C)C,.,.,.,.,6.3%,
N#Cc1ccc(CN2CC3(CCNCC3)C2)cc1,.,.,.,.,-16.3%,
COc1cc(Cl)ccc1NC(=S)N(CCCN1CCOCC1)Cc1cn(C)c2ccccc12,0.1%,5.32µM*,-7.1,?,?,
CC(=O)O[C@@H]1[C@@H](O)C2OC3C=C(C)C(=O)[C@@H](O)[C@]3(CO)C1(C)C21CO1 (some centres undefined),.,.,.,.,-2.2%,
COc1cc(CC(=O)OCC2=C[C@H]3[C@@H]4C(C)(C)[C@]4(OC(C)=O)[C@H](OC(=O)Cc4ccccc4)[C@@H](C)[C@]3(O)[C@@H]3C=C(C)C(=O)[C@@]3(O)C2)ccc1O,.,.,.,.,-9.9%,
Cc1ccc(N2C(=O)NC(=O)/C(=C\c3cnc(-c4ccccc4)nc3)C2=O)cc1,-12.2%,8.44µM*,-7.4,1.4%,22.4µM*,VDR inh confirm=26.7*;VDR FP=?;VDR bla=11.0%;VDR viability=8.7%
CCc1ccc(/C=C(/C#N)C(N)=S)cc1,-1.0%,7.52µM*,4.5,-15.0%,?,
COc1ccc(N2CCN(C(=O)c3cc(=O)[nH]c4ccccc34)CC2)cc1,-1.9%,26.7µM*,-5.3,-1.7%,-6.3%,
CC1=NN(c2ccccc2)C(=O)C1/C=C1\C(=O)NC(=O)N(c2ccc(C)c(C)c2)C1=O (centres undefined),-3.2%,21.2µM*,7.7,5.1%,-8.8%,
CC(C)[C@@]1(NC(=O)[C@H]2CC3c4cccc5[nH]cc(c45)C[C@H]3N(C)C2)O[C@@]2(O)C3CCCN3C(=O)[C@@H](Cc3ccccc3)N2C1=O (some centres undefined),.,.,.,.,-0.7%,
O=C(N/N=C/c1c(O)n(C2CCCCC2)c(=S)[nH]c1=O)c1ccccc1,-0.2%,?,-17.3,-2.0%,-27.8%,
CCCc1[nH]nc2c1C(c1ccc(OC)c(Cn3nnc4ccccc43)c1)C(C#N)=C(N)O2 (centres undefined),-1.8%,11.9µM*,.,-3.4%,?,
COC(=O)C[C@]1(C(=O)OC)CN(C#N)N(c2ccc(Cl)cc2)C12c1ccccc1-c1ccccc12,0.6%,-10.4%,-49.5,-14.0%,20µM*,VDR inh confirm=?;VDR FP=6.31µM*;VDR bla=3.66µM*;VDR viability=2.91µM*
SMILES,PTAP TSG101 blk,PLK1 PBD inh,TSHR antagonist,uPA surface inh,VDR inhibitor,others
Nc1ccc2nonc2c1[N+](=O)[O-],?,18.9µM*,-0.1,6.3%,-15.8%,
O=c1[nH]c(=O)n(CCC2=CCCCC2)c(O)c1/C=N/Nc1ccccc1,-1.7%,-12.7%,23.7,1.3%,?,
CCCCNc1c(-c2cccc(-c3ccc(OC)cc3)c2)nc2ccc(C)cn12,-3.3%,-9.0%,-83.5*,?,-23.5%,
CCN(CCCl)Cc1ccccc1Br,-5.4%,?,14.4,0.3%,7.8%,
Cc1cc(/C=C2\C(=O)NC(=O)N(c3ccc(Cl)cc3)C2=O)c(C)n1C,-1.2%,-8.9%,11.6,12.2%,-5.6%,
CCN(CC)C(=O)c1ccc(NC(=S)NC(=O)CCc2ccccc2)cc1,-4.2%,-5.0%,1.8,-3.2%,-20.3%,
COc1ccc(N2C(=O)NC(=O)/C(=C\c3ccccc3[N+](=O)[O-])C2=O)cc1,-3.6%,11.9µM*,11.2,6.2%,50.1µM*,
O=C(N/N=C/C1C(=O)NC(=S)N(c2ccccc2)C1=O)c1cc(Br)c(O)c(Br)c1 (centres undefined),1.7%,3.36µM*,24.2,0.5%,39.8µM*,
CCOC(=O)c1c(/N=C/C2C(=O)NC(=S)NC2=O)sc(C)c1C,.,.,16.7,.,.,
